# Source: PubChem BioAssay
# FLuc inh: qHTS Assay for Inhibitors of Firefly Luciferase; Luciferin 4-monooxygenase (Photinus pyralis), P08659; purified firefly luciferase, luminescence, 8 min; Potency, µM (doses to about 57.1 µM), for the others: at the top dose activity change, negative = inhibition, usual class: inhibitors; actives 2.2% (n = 72,000); further: on the % scale 0 is the no-effect control and ±100 the full control effect; nearly all actives have a fitted effect of over 40% in size
#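 qHTS concentration-response profiling: light output of P. pyralis luciferase with luciferin and 10 uM ATP, imidazole buffer pH 7.2. Read by luminescence after 8-min room-temperature incubation.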
# Tau filament bind: qHTS Assay for Tau Filament Binding; Potency, µM (doses to about 57.1 µM), inactives show at the top dose activity change, negative = inhibition; recombinant tau filaments, thioflavin S fluorescence, 15 h; filaments grown with octadecylsulfate alongside compound; actives 2% (n = 71,000); Microtubule-associated protein tau (Homo sapiens), P10636; AID 596, 2007;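 further: on the % scale 0 is the no-effect control and ±100 the full control effect; actives lower thioflavin S fluorescence by blocking filaments or displacing dye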
# Target sequence (P10636 whole entry, looked up): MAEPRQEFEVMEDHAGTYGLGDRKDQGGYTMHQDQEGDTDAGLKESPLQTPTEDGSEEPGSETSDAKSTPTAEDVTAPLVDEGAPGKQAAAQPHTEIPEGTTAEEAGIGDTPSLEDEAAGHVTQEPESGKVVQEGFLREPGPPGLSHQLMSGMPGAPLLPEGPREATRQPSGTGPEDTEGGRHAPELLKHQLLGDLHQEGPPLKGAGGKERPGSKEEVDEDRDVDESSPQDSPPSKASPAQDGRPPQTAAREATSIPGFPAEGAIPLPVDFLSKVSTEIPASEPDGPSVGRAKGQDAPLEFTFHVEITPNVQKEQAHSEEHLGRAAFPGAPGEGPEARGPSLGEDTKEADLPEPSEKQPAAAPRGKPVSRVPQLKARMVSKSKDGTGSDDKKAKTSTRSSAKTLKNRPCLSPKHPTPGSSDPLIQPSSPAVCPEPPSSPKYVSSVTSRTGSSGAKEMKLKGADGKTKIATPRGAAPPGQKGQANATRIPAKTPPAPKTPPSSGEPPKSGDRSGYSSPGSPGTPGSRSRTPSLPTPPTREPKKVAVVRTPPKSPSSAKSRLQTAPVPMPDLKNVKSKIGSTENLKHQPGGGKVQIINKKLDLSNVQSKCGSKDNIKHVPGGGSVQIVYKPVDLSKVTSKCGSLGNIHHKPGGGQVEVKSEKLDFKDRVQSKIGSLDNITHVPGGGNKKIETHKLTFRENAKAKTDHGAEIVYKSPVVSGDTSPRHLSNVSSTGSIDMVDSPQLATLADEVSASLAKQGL
#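 ThS-based fibril read: tau 1 uM final, inducer ODS 30 uM final, 37 C for 15 h, ex 450/em 510 nm.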
# HEK293 cAMP ctrl: qHTS Assay for Agonists of the Thyroid Stimulating Hormone Receptor: Activators of Intracellular cAMP Concentrations in Parental HEK 293; parental HEK293 CNG cAMP sensor, membrane potential fluorescence; Potency, µM (series often up to 57.1 µM), for the others: at the highest dose activation, usual class: activators; actives 2.5% (n = 73,000); AID 938, 2007; further: % of control where 0% means no effect; nearly all actives have a fitted effect of over 55% in size
#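 Counterscreen for endogenous-receptor signalling: CNG-channel HEK 293 cells report cAMP rise by membrane depolarization. After 60 min dye equilibration with 100 uM RO 20-1724, compounds incubated 30 min before bottom-read fluorescence at 590 nm.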
# PK Bst: Pyruvate Kinase; purified pyruvate kinase, luminescence ATP production; ribose 5-phosphate activator present at AC10; Potency, µM; actives 1.2% (n = 51,000); in the data active means potency below about 11 µM; inconclusive means mostly about 12 µM to 25 µM;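 the screen sought inhibitors and activators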;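 further: scaled between full activation by ribose 5 phosphate and full inhibition by luteolin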
# TSHR agonist: qHTS Assay for Agonists of the Thyroid Stimulating Hormone Receptor. HEK293-CNG-TSHR cells (CNG channel as cAMP sensor), membrane potential dye, cAMP. Potency, µM (titrated, usually from 57.1 µM), for the others: top-dose activation, usual class: activators. actives 0.48% (n = 73,000). AID 926, 2007; active means well fitted activation curve with a large enough effect in the main read-out, with a control signal flat, not every such curve was filed as active; inconclusive means small, poorly fitted or top-dose-only effect, or a change in a side signal; inactive means no such curve, though single readings can be large or run the other way; % of control where 0% means no effect;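 further: the control signal comes from parental cells without the receptor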
#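 cAMP rise detected as CNG-channel membrane depolarization by fluorescent dye (emission 590 nm), 30 min after compound, following 60 min dye loading containing 100 uM RO 20-1724 at room temperature. Cells: TSHR/CNG HEK 293, with parental CNG HEK 293 as control.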
# ERK AVP block: qHTS Assay for Inhibitors of the ERK Signaling Pathway using a Homogeneous Screening Assay. HEK293-V1b, vasopressin-stimulated pERK AlphaScreen. Potency, µM (doses to about 57.5 µM), inactives show at the top dose activity, negative = inhibition, most hits filed as inhibitors. actives 0.99% (n = 72,000). AID 995, 2007; further: on the % scale 0 is the no-effect control and ±100 the full control effect; nearly all actives have a fitted effect of over 55% in size
#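 HEK293 cells stably expressing V1b receptor, seeded overnight in 1% FBS, were treated with compounds for 30 min at 37C, then stimulated 5 min with 25 nM vasopressin; phospho-ERK read by AlphaScreen SureFire after lysis.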
# * = called active by the depositor; i = inactive; ? = inconclusive; · = not tested or not shown; [ ] = remark or other dose. Shown are actives, neighbours in structure and some others; about 7.2% of the full set was active somewhere. Unless noted, the call rests on the fitted dose curve; in most records, active means well fitted curve in the direction sought with a large enough effect; inconclusive means small, poorly fitted or top-dose-only effect, or another doubt; inactive means no such curve, though single readings can be large; an effect the other way counts as inactive or inconclusive. Potency means the concentration at half of the fitted maximal effect.
SMILES,FLuc inh,Tau filament bind,HEK293 cAMP ctrl,PK Bst,TSHR agonist,ERK AVP block
CCCC(c1nnnn1CCOC)N1CCN(c2cccc(OC)c2)CC1 (stereo not given),1%,-28%,22%,>57,-1%,-23%
COCCn1c(=O)c(-c2cc(F)cc(F)c2)nc2cnc(Oc3cccc(Cl)c3)nc21,-1%[11.4 µM],13µM*,-8%,·,-7%,-29%
CCOc1ccc(C(=O)Nc2cccc(C)n2)cc1,13µM*,-6%,21%,9.8*,2%,22%
O=CN[C@@H](Cc1cnc[nH]1)C(=O)O,0%[11.4 µM],-11%[11.4 µM],5%[11.4 µM],·,0%[11.4 µM],-8%[11.5 µM]
Nn1c(SCc2csc(-c3ccccc3)n2)nnc1-c1cccs1,-6%,54%,25µM*,>57,?,7%
O=C(c1ccco1)N1CCC[C@@]2(CCN(c3ncccn3)C2)C1,2%[11.4 µM],6%,8%,·,2%,-1%
O=[N+]([O-])c1cccc(/C=N\NC2=CS(=O)(=O)C=C2)c1,2%[11.4 µM],-12%[11.4 µM],3%[11.4 µM],·,5%[11.4 µM],2%[11.5 µM]
c1ccc(CNc2ncnc3ccccc23)cc1,0%,2%,?,>57,?,25µM*
COc1cccc(Nc2ncc3nc(-c4cc(F)cc(F)c4)c(=O)n(CCC#N)c3n2)c1,2%[11.4 µM],0.79µM*,-55%,·,?,-1%
COc1ccc(C)cc1NC(=O)c1cc2c(C)nc3ccccc3c2o1,2%,1%,12%,>57,11%,-17%
COc1ccc(OC(=O)CCCN2C(=O)c3ccccc3C2=O)cc1,-4%,15%,5%,>57,5%,-13%
CCOc1ccc(-c2nc(CSCC(=O)N3CCN(c4cccc(OC)c4)CC3)c(C)o2)cc1,?,181%,-5%,·,7%,13µM*
Cc1cc(Cl)ccc1OC(C)C(=O)Nc1ccccc1N1CCOCC1 (stereo not given),-1%,?,25µM*,>57,?,17%
Cc1ccc(N[C@H](c2ccccc2)c2ccc3cccnc3c2O)cc1,0%[11.4 µM],-17%[11.4 µM],2%[11.4 µM],·,4%[11.4 µM],-8%[11.5 µM]
Cc1onc(-c2c(F)cccc2Cl)c1C(=O)N[C@H]1C(=O)N2[C@H]1SC(C)(C)[C@H]2C(=O)O,1%[25.5 µM],2%[25.6 µM],1%[25.6 µM],·,-1%[25.6 µM],-11%[25.7 µM]
COC(=O)[C@@H]1C[C@@]2(O)[C@H](O)[C@H](O)[C@H](O)C[C@H]2N1Cc1ccc(N2CCN(C)CC2)cc1,·,·,·,·,·,-4%
CCCn1c(-c2ccc(F)cc2)nc2c(NCC(C)(C)CN(C)C)nc(C)nc21,·,-8%,25µM*,·,?,-9%
Cc1cc2nc(-c3ccc(NC(=O)C(C)C)cc3)oc2cc1C,-1%,181%,18%,·,-13%,2%
COc1ccccc1CNc1ncncc1-c1ccccc1OC,1%[2.29 µM],-4%,10µM*,·,?,-11%
CN(C)S(=O)(=O)N1CCN(S(=O)(=O)c2ccc(F)cc2)CC1,0%,9%,6%,>57,4%,-17%
CN[C@@H](c1ccncc1)[C@@H](NC)c1ccncc1,1%[11.4 µM],-1%[11.4 µM],12%[11.4 µM],·,-4%[11.4 µM],6%[11.5 µM]
CCOC(=O)C1=C(CNCc2ccccc2Cl)NC(=O)NC1c1ccc2c(c1)OCO2 (stereo not given),1%,16µM*,?,>57,?,?
O=C(Nc1ccc2c(c1)OCO2)c1cc(C2CC2)on1,7.9µM*,-20%,7%,·,9%,1%
O=C(c1cc2nc(-c3ccc(F)cc3)cc(C(F)(F)F)n2n1)N1CCCC1,-1%,-7%[11.4 µM],0%[11.4 µM],·,9%[11.4 µM],17%
C[C@@]12CCC(=O)C=C1CC[C@H]1[C@H]3CC[C@](O)(C(=O)CO)[C@]3(C)CC[C@@H]12,1%,-2%,6%,·,·,·
SMILES,FLuc inh,Tau filament bind,HEK293 cAMP ctrl,PK Bst,TSHR agonist,ERK AVP block
COc1cc(C2N(c3ccccc3)CCN2c2ccccc2)ccc1OC(C)=O,2%,338%,7%,·,3.2µM*,-17%
CCc1nnc(NC(=O)CCC(=O)N2CCN(Cc3ccccc3)CC2)s1,13µM*,1%,8%,·,24%,-3%
Nc1c(S(=O)(=O)c2cccs2)c2nc3ccccc3nc2n1Cc1cccs1,-1%,174%,?,>57,?,-5%
O=C(c1ccccc1)n1c(=S)nc2ccccn21,1.3µM*,·,·,2.2*,·,·
COc1ccc(OC)c(NC(=O)C2CCCN2C(=O)C2CCC(C)CC2)c1 (stereo not given),1%,20µM*,0%,·,22%,·
O=C(Nc1ccccc1-c1nc2ccccc2s1)c1ccco1,-1%,i,29%,·,·,69%
CCOC(=O)C1CCN(S(=O)(=O)c2cn(C)c(=O)n(C)c2=O)CC1,-2%,56%,16µM*,·,?,·
C[C@@H](C(=O)NCc1ccccc1)[C@H]1C[C@]1(C)[C@H](NC(=O)OCc1ccccc1)c1ccccc1,·,-1%,16µM*,·,?,9%
Cc1nn(-c2ccccc2C(=O)O)c(=O)c2ccccc12,1%,-11%,-3%,>57,10µM*,-14%
CCc1nc(N(CC)CC)c2oc3ccccc3c2n1,-2%,-7%,16µM*,>57,?,18%
CCOC(=O)C1CCN(S(=O)(=O)c2cccc(-c3cn4cccc(C)c4n3)c2)CC1,-11%,13%,?,>57,?,20µM*
O=C(COc1ccccc1)N1CCN(c2ncnc3c2cnn3-c2ccccc2)CC1,0%,20%,9%,>57,20%,25µM*
Nc1nc(SCC(=O)O)[nH]c(=O)c1N,0%[11.4 µM],4%[11.4 µM],6%[11.4 µM],·,-4%[11.4 µM],17%[11.5 µM]
N#C/C(=C(\O)C(=O)O)c1ccc(-c2cccc3ccccc23)cc1,1%[11.4 µM],-5%[11.4 µM],9%[11.4 µM],·,1%[11.4 µM],3%[11.5 µM]
NCCCCC(N)C(=O)NC(Cc1ccc(O)cc1)C(=O)NC(CCCCN)C(=O)O (stereo not given),·,·,·,·,·,-19%
COC(=O)NC(c1cccc(C)c1)[C@@]1(C(=O)OC)CCCC1=O (stereo not given in full),·,·,-4%[11.4 µM],·,-5%[11.4 µM],20%[11.5 µM]
O=C(N1CCCCC1)C1(c2ccccc2)CCOCC1,0%,25%,16µM*,>57,?,17%
c1ccc(CSc2nnc(-c3ccco3)n2Cc2ccco2)cc1,2%,-10%,20%,>57,·,-5%
CCOc1ccc(-c2cnc(SCC(N)=O)nc2N)cc1,0%,4%,6%,10*,2%,-17%
